Laboratory results published in PubChem BioAssay (NCATS).
Inconclusive results are not listed. Calls of active or inactive are those of the source. Calls come from the whole dose curve; as a rule, active = well fitted curve in the direction sought with a large enough effect; inconclusive = small, poorly fitted or top-dose-only effect, or another doubt; inactive = no such curve, though single readings can be large; an effect the other way counts as inactive or inconclusive.

Assays:
[1] = Cellular Toxicity (caspase-3) N2a (AID 665);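 note: compound exposure lasted 16 h at 37 °C before readout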
Outline: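 Mouse N2a neuroblastoma cells, 1500 per well, treated 16 h at 37 °C in complete medium; caspase-3/7 activity by Caspase-Glo luminescence after 1 h. Normalized to DMSO and 10 uM staurosporine; AC50 from Hill fits.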

[2] = Cellular Toxicity (caspase-3) NIH 3T3 (AID 666);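 note: caspase signal read after 16 h compound exposure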
Outline: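 Mouse NIH 3T3 fibroblasts (1000/well) treated 16 h at 37 C; caspase-3/7 activity measured by Caspase-Glo 3/7 luminescence after 20 min. Normalized to DMSO and 100 uM tamoxifen; AC50 from Hill fits.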

[3] = Cellular Toxicity (caspase-3) Renal Proximal Tubule (AID 667);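 note: cells exposed to compound for 16 hours at 37 °C before detection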
Outline: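 In qHTS format, rat primary proximal tubule cells seeded at 1000 per well are exposed to compounds for 16 hours at 37 °C. An increase in Caspase-Glo 3/7 luminescence indicates caspase activation.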

[4] = MultiTox-Fluor Cytotoxicity Assay - LYMP1-001 - Dead Cells (AID 946)
Outline: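 Seed 2500 LYMP1-001 cells/well, incubate 5 hr at 37 C; add compound, 16 hr at 37 C; add MultiTox-Fluor reagent, 60 min RT; read dead-cell fluorescence Ex/Em=485/520. Normalize to DMSO and 15 uM tetraoctylammonium bromide.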

[5] = MultiTox-Fluor Cytotoxicity Assay - LYMP1-001 - Live Cells (AID 947)
[6] = Cell Viability - LYMP1-002 - Assay at 16 hr (AID 948)
Outline: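 Acute cytotoxicity is scored as a concentration-dependent fall in intracellular ATP in a human lymphoblastoid line (LYMP1-002) after 16 hr compound exposure at 37 C, measured by luciferase luminescence.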

[7] = MultiTox-Fluor Cytotoxicity Assay - LYMP1-002 - Live Cells (AID 955)
Outline: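 Human lymphoblastoid LYMP1-002 cells, 2500/well, treated 16 h at 37 C in complete medium. Live-cell protease activity via GF-AFC fluorescence (Ex/Em 405/510) after 60 min reagent incubation; AC50 from Hill fits.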

[8] = MultiTox-Fluor Cytotoxicity Assay - LYMP1-002 - Dead Cells (AID 960); note: nearly all actives have a fitted effect of over 60% in size
Outline: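 Human lymphoblastoid LYMP1-002 cells, 2500/well, treated 16 h at 37 C; dead-cell protease cleavage of bis-AAF-R110 read by fluorescence (485/520); normalized to DMSO and 15 uM tetraoctylammonium bromide; AC50 from Hill fit.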

[9] = MultiTox-Fluor Cytotoxicity Assay - LYMP1-003 - Dead Cells (AID 961); note: nearly all actives have a fitted effect of over 70% in size
Outline: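 LYMP1-003 lymphoblastoid, 2500 cells/well, 5 hr settle then 16 hr cpd at 37 C; MultiTox-Fluor reagent 60 min RT; Ex/Em 485/520 dead-cell signal; norm. DMSO = 0%, 15 uM tetraoctylammonium bromide = 100%; Hill AC50.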

[10] = MultiTox-Fluor Cytotoxicity Assay - LYMP1-003 - Live Cells (AID 962);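 note: cytotoxic hits lower the live-cell protease signal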
Outline: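 LYMP1-003 lymphoblastoid cells, 2500/well in complete medium, treated 16 h at 37 C; live-cell protease cleavage of GF-AFC read by fluorescence (Ex/Em 405/510) after 60 min reagent; AC50 from Hill fits of concentration-response.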

[11] = Cell Viability - LYMP1-003 - Assay at 24 hr (AID 963)
Outline: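 Human lymphoblastoid LYMP1-003 cells, 2500/well, treated 24 h at 37 C in complete medium. Viability read as intracellular ATP by CellTiter-Glo luminescence after 30 min at room temperature; AC50 from Hill-equation fits of qHTS concentration-response.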

[12] = Cell Viability - LYMP2-003 (AID 965);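 note: cells exposed to compounds for 24 h before reading; nearly all actives have a fitted effect of over 50% in size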
Outline: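 Acute cytotoxicity is scored as a concentration-dependent drop in intracellular ATP, measured by luciferase luminescence in human lymphoblastoid cells treated for 24 hours at 37 C. AC50 values derive from Hill-equation modelling.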

[13] = Cell Viability - LYMP2-004 (AID 966); note: nearly all actives have a fitted effect of over 65% in size
Outline: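 Lymphoblastoid LYMP2-004 cells, 2500 per well, were preincubated for 5 hr and then treated with compound for 24 h at 37 C in complete medium. Viability was read as cellular ATP by CellTiter-Glo luminescence, and AC50 values were taken from Hill fits to concentration-response data.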

[14] = Cell Viability - LYMP2-005 (AID 967); note: series mostly up to about 92 µM
Outline: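 qHTS viability screen in LYMP2-005 cells: 24 h at 37 C with compound, ATP luminescence via CellTiter-Glo, AC50 from Hill curves.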

[15] = Cell Viability - LYMP2-009 (AID 968); note: series mostly up to about 92 µM; nearly all actives have a fitted effect of over 55% in size
[16] = Cell Viability - LYMP2-011 (AID 969); note: nearly all actives have a fitted effect of over 60% in size
Outline: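 2500 cells/well in complete medium, compound-treated 24 h at 37 C. Viability read as intracellular ATP by CellTiter-Glo luminescence after 30 min at room temperature. AC50 from Hill fits of qHTS concentration-response data.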

[17] = Cell Viability - LYMP2-013 (AID 970); note: series mostly up to about 92 µM; nearly all actives have a fitted effect of over 55% in size
Outline: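 Human lymphoblastoid LYMP2-013 cells, 2500/well, treated 24 h at 37 C in complete medium; viability as intracellular ATP by CellTiter-Glo luminescence after 30 min. AC50 from Hill fits of qHTS concentration-response.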

[18] = Cell Viability - LYMP2-015 (AID 971); note: nearly all actives have a fitted effect of over 55% in size
Outline: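 LYMP2-015 human lymphoblastoid cells (2500/well) in complete medium, compound-treated 24 h at 37 C; viability read as cellular ATP by CellTiter-Glo luminescence after 30 min at room temperature. AC50 from Hill-equation fits of qHTS concentration-response data.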

[19] = Cell Viability - LYMP2-017 (AID 972); note: series mostly up to about 92 µM; nearly all actives have a fitted effect of over 55% in size
Outline: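 LYMP2-017 human lymphoblastoid cells (2500/well) settled 5 hr at 37 C, then exposed to compound 24 hr at 37 C in complete medium. Viability taken as intracellular ATP by CellTiter-Glo luminescence after 30 min at RT; AC50 from Hill fits.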

[20] = Cell Viability - LYMP2-019 (AID 973); note: nearly all actives have a fitted effect of over 55% in size
Outline: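 Human lymphoblastoid LYMP2-019 cells (2500/well) preincubated 5 h at 37 C, then treated 24 h at 37 C in complete medium. Viability by CellTiter-Glo ATP luminescence after 30 min at room temperature; AC50 from Hill fits.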

Measured: outcome

CO[C@H]1/C=C/O[C@@]2(C)Oc3c(C)c(O)c4c(O)c(c(/C=N/N5CCN(C)CC5)c(O)c4c3C2=O)NC(=O)/C(C)=C\C=C\[C@H](C)[C@H](O)[C@@H](C)[C@@H](O)[C@@H](C)[C@H](OC(C)=O)[C@@H]1C
inactive: [1] | [2] | [3] | [4] | [5] | [6] | [7] | [8] | [9] | [10] | [11] | [12] | [13] | [14] | [15] | [16] | [17] | [18] | [19] | [20]
